Consider 13 compounds from PubChem BioAssay (NCI).

Each structure is given as a SMILES string. This is part of a sample that, as a whole, favours compounds with a hit. Of some 83,000 tested, about 20% had one in any assay.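 Single-concentration screen, 48 h exposure, 96-well plates. Endpoint: percent growth. Below 10 = active.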 Values without a mark were called inactive. Activity calls are given as the source filed them.

Among the test systems are HCT-15 colon; HT29 colon; SNB-75 CNS; SNB-19 CNS; U251 CNS; PC-3 prostate; SK-MEL-5 melanoma; UACC-62 melanoma; LOX IMVI melanoma; SK-MEL-28 melanoma.
What all share (experiment): NCI-60 one-dose screen, 48 h (100 = growth as untreated, 0 = no growth, -100 = all killed)
Details in all cases: 10 µM unless noted

Consider `O=c1nc(N2CCOCC2)oc2c(-c3cccc4ccccc34)cccc12`, for which the growth was 93.3% with HCT-15 colon; 89.6% with HT29 colon; 46.9% in the test on SNB-75 CNS; 91.8% with SNB-19 CNS; 85.8% in the test on U251 CNS; 59.7% in the test on PC-3 prostate. In addition, the growth is 79.2% in the test on SK-MEL-5 melanoma, 54.4% in the test on UACC-62 melanoma, 80.1% with LOX IMVI melanoma and 94.4% in the test on SK-MEL-28 melanoma.
Regarding `COc1ccc(-c2c(NC(=O)Nc3ccc(Cl)c(C(F)(F)F)c3)cnn2-c2ccc(S(N)(=O)=O)cc2)cc1`, the growth in the test with HCT-15 colon was 68.3%; in the test with HT29 colon, 24.8%; in the test on SNB-75 CNS, 65.7%; in the test on SNB-19 CNS, 21.5%; in the test on U251 CNS it was 15.6%; in the test on PC-3 prostate, 9.52% (active). For the same compound, the growth was 27% in the test on SK-MEL-5 melanoma, 41.2% in the test with UACC-62 melanoma, 37.6% in the test with LOX IMVI melanoma and 42.2% in the test with SK-MEL-28 melanoma.
In the case of `O=[N+]([O-])c1cccc(C2c3ccccc3Oc3ccccc32)c1`, the growth with HCT-15 colon is 71.1%; in the test with HT29 colon, 85.1%; in the test on SNB-75 CNS, 94.4%; in the test with SNB-19 CNS it was 97.1%; in the test with U251 CNS, 94.7%; with PC-3 prostate it was 84.2%. The growth in the test with SK-MEL-5 melanoma was 99.4%; in the test on UACC-62 melanoma it was 86.1%; with LOX IMVI melanoma, 85.8%; with SK-MEL-28 melanoma, 107%.
For `Cc1cc(NC(=O)c2cccc(C(F)(F)F)c2)ccc1-n1ccc2c(NC(=O)c3ccccc3)nccc21`, the growth is 92.3% with HCT-15 colon; 94.5% in the test with HT29 colon; 91.2% with SNB-75 CNS; 98.4% with SNB-19 CNS; 95.7% in the test with U251 CNS; 74.6% in the test on PC-3 prostate. Further, the growth is 101% in the test with SK-MEL-5 melanoma, 96.9% in the test on UACC-62 melanoma, 101% in the test on LOX IMVI melanoma and 104% in the test on SK-MEL-28 melanoma.
Take `COc1ccc(-c2cc3ccc(N(C)C)cc3nc2N)c(F)c1`: the growth in the test with HCT-15 colon is 31%; in the test on HT29 colon, 7.61% (active); with SNB-75 CNS it was 55%; with SNB-19 CNS, 49.8%; in the test with U251 CNS, 31.3%; in the test with PC-3 prostate it was 28.2%. The growth with SK-MEL-5 melanoma was -62.7% (active); in the test on UACC-62 melanoma it was 48.2%; in the test on LOX IMVI melanoma it was 23.9%; in the test with SK-MEL-28 melanoma, 38.4%.
Turning to `NC(CSC(c1ccccc1)(c1ccccc1)c1ccc(F)cc1)C(=O)O` (stereo not given), the growth in the test on HCT-15 colon was 35.3%; in the test on HT29 colon, 4.36% (active); in the test on SNB-75 CNS, -0.679% (active); with SNB-19 CNS, 35.3%; with U251 CNS it was 31.5%; in the test with PC-3 prostate, 15.8%. Further, the growth is 15.2% in the test with SK-MEL-5 melanoma, 35.5% in the test on UACC-62 melanoma, 46.4% with LOX IMVI melanoma and 58.8% in the test on SK-MEL-28 melanoma.
For `COc1ccc(/C=C/C(=O)/C=C(/C=C/c2ccc(OC)c(OC)c2OC)OB(F)F)c(OC)c1OC`, the growth is 9.58% (active) in the test on HCT-15 colon; 13.9% in the test on HT29 colon; 94.5% with SNB-75 CNS; 57.1% in the test on SNB-19 CNS; 4.99% (active) in the test with U251 CNS; 29.1% with PC-3 prostate. For the same compound, the growth is 36.8% in the test on SK-MEL-5 melanoma, 35.4% with UACC-62 melanoma, -5.79% (active) with LOX IMVI melanoma and 41% with SK-MEL-28 melanoma.
With `Cc1cccc(NCS(=O)(=O)O)c1`, the growth with HCT-15 colon was 101%; with HT29 colon, 101%; with SNB-75 CNS, 106%; in the test on SNB-19 CNS, 101%; in the test with U251 CNS it was 87.8%; in the test on PC-3 prostate, 93%. Also, the growth in the test on SK-MEL-5 melanoma is 99.7%; with UACC-62 melanoma, 113%; with LOX IMVI melanoma, 95.2%; with SK-MEL-28 melanoma it was 113%.
With `CCCOC(=O)c1ccc([N+](=O)[O-])o1`, the growth in the test with HCT-15 colon is 102%; with HT29 colon it was 92.2%; in the test with SNB-75 CNS, 83.7%; in the test with SNB-19 CNS, 111%; in the test with U251 CNS it was 101%; in the test with PC-3 prostate, 91.6%. Further, the growth is 116% in the test on SK-MEL-5 melanoma, 104% in the test on UACC-62 melanoma, 101% in the test on LOX IMVI melanoma and 106% in the test on SK-MEL-28 melanoma.
For `COc1ccc(-c2coc3c(CO)c(O)ccc3c2=O)cc1`, the growth with HCT-15 colon was 43.2%; with HT29 colon, 85.8%; with SNB-75 CNS, 115%; in the test on SNB-19 CNS it was 72.5%; in the test on U251 CNS, -58.9% (active); in the test on PC-3 prostate, -27.7% (active). For the same compound, the growth was 58.7% with SK-MEL-5 melanoma, 32.5% in the test with UACC-62 melanoma, -27.9% (active) in the test on LOX IMVI melanoma and 88.8% with SK-MEL-28 melanoma.
As for `O=C(NNC(=O)c1ccc([N+](=O)[O-])cc1)c1ccc([N+](=O)[O-])cc1`, the growth in the test on HCT-15 colon was 97%; with HT29 colon, 101%; in the test on SNB-75 CNS it was 84.5%; in the test with SNB-19 CNS, 109%; in the test on U251 CNS, 104%; in the test with PC-3 prostate, 102%. Also, the growth was 99.8% with SK-MEL-5 melanoma, 99.9% in the test with UACC-62 melanoma, 97.2% in the test on LOX IMVI melanoma and 109% in the test on SK-MEL-28 melanoma.
As for `COc1ccc(/C=C2\CS(=O)(=O)C/C(=C\c3ccc(OC)cc3)C2=O)cc1`, the growth in the test on HCT-15 colon was 2.14% (active); in the test on HT29 colon, -51.2% (active); in the test on SNB-75 CNS, 60.2%; in the test with SNB-19 CNS, 3.69% (active); in the test with U251 CNS, -3.78% (active); with PC-3 prostate, -33.5% (active). Besides, the growth is -91.5% (active) in the test with SK-MEL-5 melanoma, -64.1% (active) with UACC-62 melanoma, -26.7% (active) with LOX IMVI melanoma and -23.4% (active) in the test with SK-MEL-28 melanoma.
`Nn1c(SCC(=O)Nc2cc(Cl)c(Cl)cc2Cl)nnc1-c1cc(F)c(Cl)cc1Cl`: the growth in the test on HCT-15 colon is 150%; with HT29 colon, 110%; with SNB-75 CNS, 106%; with SNB-19 CNS, 102%; in the test on U251 CNS, 114%; in the test with PC-3 prostate it was 97.8%. In addition, the growth is 78.4% in the test with SK-MEL-5 melanoma, 146% in the test with UACC-62 melanoma, 129% with LOX IMVI melanoma and 135% with SK-MEL-28 melanoma.
